Measured values taken from PubChem BioAssay (Tox21).
Where “and” joins values, the source holds several entries; their conditions need not be identical. Equal entries are not always repeated. Results filed as inconclusive are left out. Calls of active or inactive are those of the source. Unless noted, the call rests on the fitted dose curve; in most records, active means well fitted curve in the direction sought with a large enough effect in the repeat runs; inconclusive means weak or mixed curves; inactive means no such curve, though single readings can be large; an effect the other way counts as inactive or inconclusive.

Tests used:
[1] = qHTS assay for identifying genotoxic compounds that show differential cytotoxicity against isogenic chicken DT40 cell lines with known DNA damage response pathways - Rev3 mutant cell line (AID 743014); further: nearly all actives have a fitted effect of over 55% in size; further: potency means the concentration at half of the fitted maximal effect
[2] = qHTS assay for identifying genotoxic compounds that show differential cytotoxicity against isogenic chicken DT40 cell lines with known DNA damage response pathways - Rad54/Ku70 mutant cell line (AID 743015); further: nearly all actives have a fitted effect of over 60% in size; further: potency means the concentration at half of the fitted maximal effect
[3] = qHTS assay to identify small molecule antagonists of the androgen receptor (AR) signaling pathway using the MDA cell line - cell viability counter screen (AID 743041; further: nearly all actives have a fitted effect of over 45% in size; further: potency means the concentration at half of the fitted maximal effect)
In short: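 Compound exposure lasted 16 h at 37C in MDA-kb2 AR-luc cells stimulated with R1881. Protease-based CellTiter-Fluor reagent was applied for the final 30 min and fluorescence measured.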

[4] = qHTS assay to identify small molecule antagonists of the androgen receptor (AR) signaling pathway - cell viability counter screen (AID 743033; further: nearly all actives have a fitted effect of over 45% in size; further: potency means the concentration at half of the fitted maximal effect)
[5] = qHTS assay for identifying genotoxic compounds that show differential cytotoxicity against isogenic chicken DT40 cell lines with known DNA damage response pathways - wild type cell line (AID 743012); further: nearly all actives have a fitted effect of over 60% in size; further: potency means the concentration at half of the fitted maximal effect
In short: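 Cytotoxicity in repair-proficient parental chicken DT40 cells serves as the comparator for Rad54/Ku70- and Rev3-deficient lines. Cells were exposed to compounds for 40 h at 37 C/5% CO2, and ATP-based luminescence (CellTiter-Glo) measured viability.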

[6] = molecular target: Androgen receptor (Homo sapiens) (UniProt P10275); assay: qHTS assay to identify small molecule agonists of the androgen receptor (AR) signaling pathway (AID 743036; active means well fitted activation curve with a large enough effect in the signal ratio in the repeat runs, with a control signal flat, not every such curve was filed as active; the % refers to the signal ratio)
Androgen receptor (Homo sapiens), sequence (P10275 whole entry, looked up): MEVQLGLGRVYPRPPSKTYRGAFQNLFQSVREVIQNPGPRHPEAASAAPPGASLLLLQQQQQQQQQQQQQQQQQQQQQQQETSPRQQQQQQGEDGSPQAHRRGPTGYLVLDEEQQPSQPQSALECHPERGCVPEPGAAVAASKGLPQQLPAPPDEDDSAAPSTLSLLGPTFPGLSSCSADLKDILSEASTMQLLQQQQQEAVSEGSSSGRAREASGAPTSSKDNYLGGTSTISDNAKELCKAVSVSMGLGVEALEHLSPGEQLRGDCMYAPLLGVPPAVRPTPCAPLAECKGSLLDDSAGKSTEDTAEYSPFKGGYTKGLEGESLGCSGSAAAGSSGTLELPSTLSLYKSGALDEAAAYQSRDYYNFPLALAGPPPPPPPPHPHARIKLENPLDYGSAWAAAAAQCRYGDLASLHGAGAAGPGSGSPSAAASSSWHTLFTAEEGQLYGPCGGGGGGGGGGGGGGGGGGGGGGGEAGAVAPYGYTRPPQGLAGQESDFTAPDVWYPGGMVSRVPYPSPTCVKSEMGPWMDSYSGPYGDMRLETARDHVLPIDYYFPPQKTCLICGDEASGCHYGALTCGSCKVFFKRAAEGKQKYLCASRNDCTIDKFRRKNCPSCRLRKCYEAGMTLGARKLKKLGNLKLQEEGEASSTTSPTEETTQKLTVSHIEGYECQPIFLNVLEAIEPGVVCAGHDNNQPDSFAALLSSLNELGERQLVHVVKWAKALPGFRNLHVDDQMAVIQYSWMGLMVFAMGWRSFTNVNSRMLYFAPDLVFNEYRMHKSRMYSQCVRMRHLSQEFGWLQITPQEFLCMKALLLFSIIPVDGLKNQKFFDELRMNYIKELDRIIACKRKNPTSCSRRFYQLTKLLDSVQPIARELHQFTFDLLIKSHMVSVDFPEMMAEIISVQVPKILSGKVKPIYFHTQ
In short: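 In this Tox21 qHTS, 2,000 HEK293 AR-bla cells per well were incubated with compounds for 16 h at 37C and 5% CO2. Fluorescence intensity was recorded 2 h after adding LiveBLAzer B/G FRET substrate at room temperature.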

[7] = molecular target: Androgen receptor (Homo sapiens) (UniProt P10275); assay: qHTS assay to identify small molecule antagonists of the androgen receptor (AR) signaling pathway using the MDA cell line (AID 743042; further: nearly all actives have a fitted effect of over 55% in size; further: potency means the concentration at half of the fitted maximal effect)
In short: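 MDA-kb2 breast carcinoma cells carrying MMTV-luciferase (AR/GR responsive) were co-treated with compounds and the agonist R1881 for 16 h at 37C. Inhibition read as ONE-Glo luminescence; CellTiter-Fluor fluorescence measured in parallel for cytotoxicity.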

[8] = qHTS assay to identify small molecule antagonists of the glucocorticoid receptor (GR) signaling pathway - cell viability counter screen (AID 720693); further: nearly all actives have a fitted effect of over 55% in size
[9] = molecular target: Androgen receptor (Homo sapiens) (UniProt P10275); assay: qHTS assay to identify small molecule antagonists of the androgen receptor (AR) signaling pathway (AID 743035; active means well fitted inhibition curve with a large enough effect in the signal ratio in the repeat runs, not every such curve was filed as active; the % refers to the signal ratio; further: potency means the concentration at half of the fitted maximal effect)
In short: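 Steps: seed AR-UAS-bla GripTite HEK293 cells, incubate 4 h at 37C; pin in test compound, then add agonist R1881; incubate 16 h at 37C; add LiveBLAzer B/G FRET substrate, 2 h at room temperature; read fluorescence.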

[10] = molecular target: Androgen receptor (Homo sapiens) (UniProt P10275); assay: qHTS assay to identify small molecule agonists of the androgen receptor (AR) signaling pathway using the MDA cell line (AID 743040; further: nearly all actives have a fitted effect of over 20% in size)
In short: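 Testing was done with the MDA-kb2 AR-luc line, a human breast carcinoma stably transfected with MMTV-luciferase containing AR and GR response elements. Cells were exposed 16 h at 37C before ONE-Glo luminescence detection.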

Measured: Potency

O=C(NC(=O)c1c(F)cccc1F)Nc1cc(Cl)c(Oc2ncc(C(F)(F)F)cc2Cl)c(Cl)c1
inactive: [3]
active: [1] 2.08 µM | [2] 1.65 µM

CC(C)(C)C(O)C(Oc1ccc(Cl)cc1)n1cncn1 (stereo not drawn)
active: [1] 32.5 µM | [2] 45.8 µM
inactive: [4]

NC(=O)C(Cl)(Cl)Cl
inactive: [1] | [2] | [4] | [3]

COCCOCCO
active: [2] 61.1 µM
inactive: [4] | [3]

O=C(O)C1(c2ccc3c(c2)OC[C@H](Cc2ccc(-c4ccccc4)cc2)[C@H]3O)CCCC1
active: [5] 61.1 µM | [1] 61.1 µM | [2] 61.1 µM

IC(I)=C(I)I
inactive: [6]
active: [5] 0.611 µM | [1] 1.22 µM | [2] 1.22 µM | [4] 12.3 µM | [7] 19.3 µM

N#CCC#N
inactive: [8] | [4] | [3] | [7]

CCCCC(O)(Cn1cncn1)c1ccc(Cl)cc1Cl (stereo not drawn)
active: [5] 15.3 µM | [1] 13.7 µM | [2] 13.7 µM | [4] 48.9 µM | [9] 17.4 µM
inactive: [6] | [10] | [3]

COc1nn(CSP(=S)(OC)OC)c(=O)s1
active: [5] 19.3 µM | [1] 45.8 µM | [2] 50.5 µM

O=C1NCN(c2ccccc2)C12CCN(CCCOc1ccc(F)cc1)CC2
active: [1] 13.3 µM | [2] 16.8 µM
inactive: [4]

C[N+](C)(C)CCCl
inactive: [5] | [1] | [2] | [4] | [9] | [3] | [7]

O=C(Nc1ccccc1)Nc1ccnc(Cl)c1
active: [1] 15.4 µM | [2] 13.7 µM | [4] 38.9 µM | [7] 30.6 µM

O=S1(=O)OC(c2cc(Br)c(O)c(Br)c2)(c2cc(Br)c(O)c(Br)c2)c2ccccc21
active: [5] 31.5 µM | [1] 28.1 µM | [2] 25 µM | [3] 62.8 µM
inactive: [4] | [10]

CC(C)(OO)c1ccccc1
active: [1] 27.3 µM | [2] 17.2 µM
inactive: [4] | [3]

OC(c1ccc(Cl)cc1)(c1ccc(Cl)cc1)c1cccnc1
inactive: [6] | [3]
active: [5] 9.69 µM | [1] 8.63 µM | [2] 8.63 µM | [4] 54.9 µM | [9] 34.7 µM | [7] 61.1 µM

ClP(Cl)(Cl)(Cl)Cl
inactive: [8] | [4] | [3]

CC(=O)c1cc2c(cc1C)C(C)(C)C(C)CC2(C)C (stereo not drawn)
inactive: [8] | [4] | [3]

CCOP(=S)(Oc1ccc([N+](=O)[O-])cc1)c1ccccc1 (stereo not drawn)
inactive: [8] | [4] | [3]

O=C(CCl)c1ccc(Cl)cc1Cl
active: [5] 668 nM and 1.72 µM | [1] 1.06 µM and 2.73 µM and 17.1 µM | [2] 944 nM and 2.43 µM
inactive: [4] | [6] | [3] | [7]

CCCC(Cn1cncn1)c1ccc(Cl)cc1Cl (stereo not drawn)
active: [5] 5.45 µM | [1] 6.11 µM | [2] 10.9 µM

c1cc2ccc3cccc4ccc(c1)c2c34
active: [5] 71.9 µM | [2] 67.9 µM
inactive: [7]

CO[C@@H]1[C@H](OC(=O)NC(=O)CCl)CC[C@]2(CO2)[C@H]1[C@@]1(C)O[C@@H]1CC=C(C)C
inactive: [8] | [4] | [3] | [7]

CO/C=C(/C(=O)OC)c1ccccc1COc1cccc(C(F)(F)F)n1
active: [5] 0.0769 µM | [1] 0.0769 µM | [2] 0.0485 µM | [4] 3.46 µM
inactive: [3]

CCOP(=S)(OCC)Oc1cc(Cl)c(Br)cc1Cl
inactive: [8] | [4] | [6] | [3] | [7]

CO/N=C(/C(=O)OC)c1ccccc1COc1ccccc1C
active: [5] 0.611 µM | [1] 0.969 µM | [2] 0.864 µM | [4] 6.92 µM | [7] 27.3 µM

CN(C)c1ccc(N(C)C)cc1
inactive: [8] | [4] | [3]

CCCN(CC1CC1)c1c([N+](=O)[O-])cc(C(F)(F)F)cc1[N+](=O)[O-]
inactive: [5] | [1] | [2] | [4] | [3]

II
inactive: [8] | [4] | [9] | [3] | [7]
